Data published in PubChem BioAssay AID493034 (The Scripps Research Institute Molecular Screening Center, 2011).
Screen size: about 2,400 compounds; about 2,200 (92%) were called active.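 How the source made its calls: active means mean inhibition over triplicate runs exceeds the cutoff derived for the earlier primary screen (cut at about 25% in these data); inactive means the rest.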 So high a share suggests a set chosen from earlier hits. The list shows a part of the results.

Target: Platelet-activating factor acetylhydrolase IB subunit alpha2 (Homo sapiens) (UniProt P68402)
Assay: PAFAH1B2 inhibitors, confirmation, biochemical, fluorescence polarization, FP-rhodamine probe, triplicate (AID 493034);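 further: 0% = enzyme with DMSO and 100% = wells lacking PAFAH1B2 protein; inhibitors lower polarization by leaving the probe unbound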
Conditions: recombinant PAFAH1B2, FP-rhodamine probe fluorescence polarization; at 3.39 µM; hits give high values

Chain of Platelet-activating factor acetylhydrolase IB subunit alpha2 (Homo sapiens) (P68402 whole entry, looked up): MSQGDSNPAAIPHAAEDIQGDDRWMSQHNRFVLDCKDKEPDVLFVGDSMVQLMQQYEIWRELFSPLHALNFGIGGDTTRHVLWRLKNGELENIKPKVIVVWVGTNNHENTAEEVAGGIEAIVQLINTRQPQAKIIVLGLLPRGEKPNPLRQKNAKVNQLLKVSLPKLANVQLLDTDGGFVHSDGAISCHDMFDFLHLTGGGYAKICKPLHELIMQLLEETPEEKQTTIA

Compound | inhibition
O=C(C[C@@H]1C/C=C\C[C@@H](Cc2ccc(F)cc2)C(=O)OC[C@@H]2CCCN2C1=O)NCCO | 26.9% (active)
O=C(OCCc1ccccc1)c1cc(O)c(O)c(O)c1 | 34.3% (active)
O=c1[nH]c2c(s1)C(c1ccco1)C1C3CCC(C3)C1S2 (configuration not stated) | 51.9% (active)
C=CCO/N=C(\C)c1c(O)c(C)c(-c2ccccc2)n(-c2ccccc2)c1=O | 25.2% (active)
O=C(CCCN1C(=O)/C(=C\c2ccccc2)SC1=S)Nc1ccc(O)cc1C(=O)O | 61.7% (active)
CCCCN(CC)C(=O)Cc1c(C(=O)O)[nH]c2ccc(Cl)cc12 | 41.1% (active)
Cc1ccccc1C(=O)c1cccn1CC(=O)NCc1ccc(Cl)cc1 | 23.1% (inactive)
O=C(CNC(=O)c1cccc(Br)c1)N/N=C/c1cc(Br)cc(Br)c1O | 33.1% (active)
O=C1N[C@@H](Cc2c[nH]c3ccccc23)COC(=O)[C@@H](Cc2ccc(F)cc2)CC/C=C/C[C@@H]1CC(=O)N(CCO)Cc1ccccc1 | 21.5% (inactive)
Cc1cc(-c2ccccc2)c2ccc(NC(=O)C(C)(C)C)nc2n1 | 23.8% (inactive)
O=c1[nH]c2cc(Cl)ccc2c(O)c1-c1cccc(Oc2ccccc2)c1 | 27.1% (active)
O=C1C(=O)N2C(=C1C(=O)N1CCCCCC1)c1ccccc1CC21CCCC1 | 32.8% (active)
Clc1ccc(OCCSCc2nc3ccccc3[nH]2)cc1 | 22.6% (inactive)
O=c1[nH]c(CCl)nc2cc(-c3ccc(Cl)cc3)sc12 | 61% (active)
Cc1ccc(S(=O)(=O)Nc2cc(C)c(O)c(S(=O)(=O)c3ccc(C)cc3)c2)cc1 | 28.9% (active)
O=S(=O)(NC(=NCCc1ccc(Cl)cc1)c1ccccc1Cl)c1cccs1 | 110% (active)
O=C(O)c1cc(NS(=O)(=O)c2ccc3ccccc3c2)ccc1O | 35.9% (active)
C[C@H]1CN([C@@H](C)CO)C(=O)c2cccc(NC(=O)Nc3ccc(C(F)(F)F)cc3)c2O[C@@H]1CN(C)C(=O)Nc1ccc(F)cc1 | 57% (active)
NNC(=S)NC1CCCCCCCCCCC1 | 47.2% (active)

Compound | inhibition
O=C(COC(=O)C1(c2ccc(F)cc2)CCCC1)N1CCN(C(=O)c2ccco2)CC1 | 20.3% (inactive)
NC(=NCCc1ccc(Cl)cc1)NS(=O)(=O)c1ccc(F)cc1 | 50.7% (active)
Cc1ccc(-n2cccc2/C=C2\C(=N)N3N=C(c4ccco4)SC3=NC2=O)cc1 | 38.1% (active)
C/C(=N\O)C1/C(=N/O)CC2C1C2(C)C (configuration not stated) | 31.7% (active)
CC(=O)N1CCOc2ccc(S(=O)(=O)NCCc3ccc(C)cc3)cc21 | 23.7% (inactive)
O=C(COC(=O)C12CC3CC(CC(Br)(C3)C1)C2)NNC(=O)c1ccccc1 | 46.3% (active)
Cc1nc(SCCC(=O)O)c2cc(-c3ccccc3)sc2n1 | 33.6% (active)
S=c1[nH]nc(CSCCOc2ccc(Cl)cc2Cl)o1 | 23.3% (inactive)
CCC(C)c1c(N)n(S(=O)(=O)c2ccc(C)cc2)oc1=O (configuration not stated) | 23.5% (inactive)
CN(C(=O)Cc1c(C(=O)O)n(C)c2ccccc12)c1ccc(Cl)cc1 | 41.1% (active)
CC(C)(C)[C@@H]1COC(=O)[C@H](Cc2ccc(F)cc2)C/C=C\C[C@@H](CC(=O)NCCO)C(=O)N1 | 17.5% (inactive)
O=C(O)c1[nH]c2ccc(Br)cc2c1CCN1C(=O)c2cccc([N+](=O)[O-])c2C1=O | 41.5% (active)
N#Cc1ccc(S(=O)(=O)N2CCc3[nH]c4ccc(F)cc4c3C2)cc1 | 31.2% (active)
CC(Oc1ccc2c(-c3ccccc3)cc(=O)oc2c1)C(=O)N[C@H](Cc1c[nH]c2ccccc12)C(=O)O (some centres not stated) | 64.3% (active)
O=C(O)COc1ccc(Br)cc1C(c1c(C(=O)O)[nH]c2ccccc12)c1c(C(=O)O)[nH]c2ccccc12 | 46.4% (active)
O=S(=O)(Nc1ccc2cn[nH]c2c1)c1ccc(Cl)cc1 | 18.1% (inactive)
COc1cc(/C=C2\SC(=S)N(CC(=O)O)C2=O)ccc1OS(=O)(=O)c1ccc(C)cc1 | 38.1% (active)
NC(=O)CSc1ccc(Br)cc1 | 39.5% (active)
O=C(O)CC1c2ccccc2CCN1S(=O)(=O)c1ccc(F)cc1 (configuration not stated) | 19.8% (inactive)

Compound | inhibition
Cc1nc2ccccn2c1-c1ccnn1S(=O)(=O)c1ccc(F)cc1 | 22.7% (inactive)
COC(=O)c1sccc1NC(=O)CC1C(=O)NCCN1C(=O)Nc1ccc(OCc2ccccc2)cc1 (configuration not stated) | 52.2% (active)
Oc1[nH]c2ccc(Br)cc2c1N=Nc1nn[nH]n1 | 69.4% (active)
Cc1c(N=C2C=C(Br)C(=O)C(Br)=C2)c(=O)n(-c2ccccc2)n1C | 20.8% (inactive)
N#CC1=C(N)c2ccccc2CC12CCCCC2 | 17.4% (inactive)
O=C(NCCc1ccc(Cl)cc1)c1ccc(=O)[nH]c1 | 19.5% (inactive)
COC(=O)CSc1nnc(SCc2ccc(Cl)cc2)s1 | 20.6% (inactive)
CC1CCN(S(=O)(=O)c2ccc(NC(=O)CSc3nnnn3C)cc2)CC1 | 33.1% (active)
Cc1ccc(N2C(=O)CC(Sc3nc4ccccc4o3)C2=O)cc1Cl (configuration not stated) | 20.1% (inactive)
O=C(COc1ccc(Cl)cc1)NNC(=O)C(=O)N1CCCCC1 | 19.2% (inactive)
Cc1nc(-c2cccc(S(=O)(=O)N3CCC(C)CC3)c2)cs1 | 23.7% (inactive)
NC(=S)N=Nc1c(O)n(CCCl)c2ccc(Br)cc12 | 30.4% (active)
COc1cc(/C=C2\SC(=S)N(CCCCC(=O)O)C2=O)ccc1OS(=O)(=O)c1ccc(C)cc1 | 30.5% (active)
O=S(=O)(NCc1ccc(Cl)cc1)c1ccc(Cl)nc1 | 22.4% (inactive)
C[C@H](CO)N1C[C@H](C)[C@@H](CN(C)C(=O)Nc2ccccc2)Oc2c(NC(=O)Nc3ccc(C(F)(F)F)cc3)cccc2C1=O | 23.4% (inactive)
Cc1ccc(S(=O)(=O)Oc2ccc(/C=C3/C(=N)N4C(=NC3=O)SN=C4S(C)(=O)=O)cc2)cc1 | 50% (active)
COc1ccc(CCN(C)Cc2c(O)ccc3cc(Br)ccc23)cc1OC | 14.9% (inactive)
Cc1ccc([N+](=O)[O-])c(-c2n[nH]c(=S)n2-c2cccc(Cl)c2)c1 | 24% (inactive)
CCOC(=O)C(CC(=O)O)=C(c1ccccc1)c1ccccc1 | 17.7% (inactive)
